For eight compounds, growth inhibition results are on record in PubChem BioAssay (NCI).

This is part of a sample that, as a whole, favours compounds with a hit. Of some 79,000 tested, about 15% had one in any assay. Values without a mark were called inactive. Active and inactive are the calls of the source. Cut-off read from the data, not from the text of the source: active = growth inhibition above about 70%; inactive = the rest.

A short description of this test: NCI Yeast Anticancer Drug Screen. Data for the rad52 strain (AID 147).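 Note: 0% = growth of vehicle-treated control cultures.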 As to conditions: S. cerevisiae rad52 mutant growth inhibition, hits give high values. The protocol: Growth inhibition of yeast strains with defined genetic alterations is measured as a screen for potential anti-cancer activity. Selected strains with alterations in DNA damage repair or cell cycle control were exposed to compounds and growth inhibition was measured relative to vehicle treated controls. The strain used in this assay is rad52

On to `CCCCCNC(=O)c1c(O)[nH]c(=S)[nH]c1=O`, for which the growth inhibition was -6% (at 1.2 µM); -15% (at 3.7 µM); 23% (at 11.0 µM); 89% (active) (at 33.0 µM); 94% (active) (at 100.0 µM).

In the case of `CC1CCC2(NC1)OC1CC3C4CCC5CC(OC6OC(CO)C(OC7OC(CO)C(O)C(OC8OCC(O)C(O)C8O)C7OC7OC(CO)C(O)C(O)C7O)C(O)C6O)CCC5(C)C4CCC3(C)C1C2C` (stereo not given), the growth inhibition was 30% (at 1.2 µM); 8% (at 3.7 µM); 12% (at 11.0 µM); 0% (at 33.0 µM); 76% (active) (at 100.0 µM).

Consider `CC1=C(CO)C2=C(C)C3(CC3)[C@@](C)(O)C(=O)C2=C1`, for which the growth inhibition (at 1.2 µM) is 1%; the growth inhibition (at 3.7 µM) was 9%; the growth inhibition (at 11.0 µM) is 27%; the growth inhibition (at 33.0 µM) is 52%; the growth inhibition (at 100.0 µM) is 81% (active).

In the case of `O=[N+]([O-])c1cc([As](Br)c2ccc(O)c([N+](=O)[O-])c2)ccc1O`, the growth inhibition (at 1.2 µM) was 15%; the growth inhibition (at 3.7 µM) was 57%; the growth inhibition (at 11.0 µM) was 99% (active); the growth inhibition (at 33.0 µM) was 99% (active); the growth inhibition (at 100.0 µM) was 98% (active).

`COC(=O)c1c(C)ccc2c(O)c3c(cc12)C(=O)c1c2c(cc(O)c1C3=O)C1(C)OC(C)(O2)C(O)C(N(C)C)C1O` (stereo not given): the growth inhibition reads like this: (at 1.2 µM) 2%; (at 3.7 µM) 17%; (at 11.0 µM) 68%; (at 33.0 µM) 94% (active); (at 100.0 µM) 91% (active).

In the case of `C[N+](CCCl)(CCCl)Cc1cccc2cccc([N+](=O)[O-])c12`, the growth inhibition (at 1.2 µM) was 31%; the growth inhibition (at 3.7 µM) is 47%; the growth inhibition (at 11.0 µM) was 74% (active); the growth inhibition (at 33.0 µM) was 92% (active); the growth inhibition (at 100.0 µM) is 94% (active).

Take `O=C1OC2C(O1)C1(Cl)C(Cl)=C(Cl)C2(Cl)C1(Cl)Cl` (stereo not given): the growth inhibition was -3% (at 1.2 µM); -2% (at 3.7 µM); -1% (at 11.0 µM); 0% (at 33.0 µM); 1% (at 100.0 µM).

As to `O=[N+]([O-])c1ccc(-n2nc3ccc4c(no[n+]4[O-])c3[n+]2[O-])c([N+](=O)[O-])c1`, the growth inhibition by setting is: (at 1.2 µM) 0%; (at 3.7 µM) 1%; (at 11.0 µM) 2%; (at 33.0 µM) 4%; (at 100.0 µM) 6%.
